Unmarked numbers belong to inactive results. Inconclusive results are not listed. Calls of active or inactive are those of the source. Unless noted, the call rests on the fitted dose curve; in most records, active means well fitted curve in the direction sought with a large enough effect; inconclusive means small, poorly fitted or top-dose-only effect, or another doubt; inactive means no such curve, though single readings can be large; an effect the other way counts as inactive or inconclusive. A value given as a limit tells only on which side of the number the result lay.

The text below walks through data of PubChem BioAssay (NCATS).

Assay [1] is described as follows: Cell Viability - Hek293 (AID 427;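 active means compounds whose dose-response curve shows a full or clear partial loss of cell viability, called from curve shape rather than a numeric limit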;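 further: potency means the concentration at half of the fitted maximal effect; cells exposed to compound for 40 hours at 37 °C before reading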). To be noted: qHTS. A digest of the protocol:
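Luminescent ATP read-out (CellTiter-Glo, 20 min RT) after 40 hr compound exposure at 37 °C in complete medium. Signal normalized to DMSO (basal) and 100 uM tamoxifen (100% inhibition); concentration-response fitted with the standard Hill equation to give AC50.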

Assay [2] is described as follows: Cell Viability - HepG2 (AID 433; calls by dose curve;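 further: potency means the concentration at half of the fitted maximal effect; potency for ATP loss meaning cytotoxicity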). The note with it: qHTS. A digest of the protocol: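 In this qHTS format, a 40 h, 37 °C compound incubation of HepG2 cells in complete medium precedes a 20 min CellTiter-Glo step at room temperature. Tamoxifen and doxorubicin serve as positive controls; Hill-equation fits yield AC50.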
Assay [3] is described as follows: Cell Viability - N2a (AID 540).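 Further: plate controls were DMSO alone for no effect and tamoxifen control for full effect; nearly all actives have a fitted effect of over 45% in size.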 To be noted: N2a mouse neuroblastoma cell viability; activity change, negative = cytotoxicity: at 92.2 µM (top of the series). In short, it runs like this: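 Mouse neuroblastoma N2a cells (1500/well) were preincubated 5 hr at 37 °C, then exposed to compounds for 40 hr at 37 °C in complete medium. Viability was read as intracellular ATP by CellTiter-Glo luminescence; AC50 from Hill fits.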

Assay [4] in a line: Cell Viability - SH-SY5Y (AID 544). Further: nearly all actives have a fitted effect of over 55% in size. Further: potency means the concentration at half of the fitted maximal effect.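 On viability change, negative = cytotoxic: 0% = DMSO alone and -100% = 100 µM tamoxifen.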 To be noted: SH-SY5Y neuroblastoma cell viability; viability change, negative = cytotoxic: at 92.2 µM (top of the series). In short, it runs like this: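 Human neuroblastoma SH-SY5Y cells (1500/well) in complete medium were exposed to compounds for 40 hr at 37 °C; intracellular ATP was then quantified by CellTiter-Glo luminescence after 20 min at room temperature. AC50 came from Hill-equation concentration-response fits.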

A short description of assay [5]: Cell Viability - Renal Proximal Tubule (AID 545). Further: nearly all actives have a fitted effect of over 40% in size. Further: potency means the concentration at half of the fitted maximal effect.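 On activity change, negative = cytotoxicity: 0% = DMSO only and -100% = 100 µM tamoxifen.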 To be noted: renal proximal tubule cells viability, primary cells of rat origin; activity change, negative = cytotoxicity: at 91.7 µM (top of the series). In short, it runs like this: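 In this qHTS format, normal rat kidney-derived proximal tubule cells in complete culture medium receive compound titrations, then sit 40 hours at 37 °C before luciferase-based ATP quantitation; potency is reported as AC50 from concentration-response curves.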

A short description of assay [6]: Cellular Toxicity (caspase-3) BJ (AID 658). The note with it: BJ fibroblasts, luminescence; Potency: caspase-3 activation; series mostly up to 91.7 µM. A digest of the protocol:
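BJ human foreskin fibroblasts, 1000 cells/well, treated 16 hours at 37 °C in complete medium; caspase 3/7 activity by Caspase-Glo luminescence after 1 hr at room temperature. Normalized to DMSO and 10 uM staurosporine; AC50 from Hill fits.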

A short description of assay [7]: Cellular Toxicity (caspase-3) MRC-5 (AID 659). The note with it: MRC-5 cells, luminescence, normalized: DMSO 0%, 10 µM staurosporine 100%; series mostly up to 91.7 µM. A digest of the protocol:
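MRC-5 human normal lung fibroblasts, 1500 cells/well, treated 16 h at 37 °C in complete medium. Caspase 3/7 measured by Caspase-Glo luminescence after 1 h at room temperature. Normalized to DMSO and 10 uM staurosporine; AC50 from Hill fit.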

The nature of assay [8]: Cellular Toxicity (caspase-3) SK-N-SH (AID 661). To be noted: SK-N-SH caspase-3 activation, qHTS; caspase-3 activation: at 91.7 µM (top of the series), DMSO as zero, staurosporine as full. A digest of the protocol: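 SK-N-SH human neuroblastoma cells (1500/well) were treated with compounds for 16 hr at 37 °C in complete medium; caspase 3/7 activity was read by Caspase-Glo luminescence. AC50 came from Hill fits of data normalized to DMSO and 10 uM staurosporine.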
A general note: qHTS replaces the single test concentration by a dilution series.

Assay [9] in a line: Cellular Toxicity (caspase-3) Renal Proximal Tubule (AID 667).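 Further: cells exposed to compound for 16 hours at 37 °C before detection.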 The note with it: renal proximal tubule cells, primary cells freshly taken from rat, solvent-only wells 0%, staurosporine 100%; series mostly up to 91.7 µM. A digest of the protocol:
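Caspase-Glo 3/7 read-out, rat primary kidney proximal tubule cells. Compound exposure 16 h, 37 °C; detection after 1 h at RT. Activity scaled to DMSO and 10 uM staurosporine.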

Assay [10] is described as follows: MultiTox-Fluor Cytotoxicity Assay - LYMP1-003 - Dead Cells (AID 961).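 Further: 0% = DMSO and 100% = tetraoctylammonium bromide; nearly all actives have a fitted effect of over 70% in size.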 To be noted: LYMP1-003 lymphoblastoid cells, dead-cell protease fluorescence; series mostly up to 92.2 µM. In short, it runs like this:
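Human lymphoblastoid LYMP1-003 cells (2500/well) were treated with compounds for 16 hr at 37 C in complete medium. Dead-cell protease release was read by bis-AAF-R110 fluorescence (Ex/Em 485/520). AC50 came from Hill fits, normalized to DMSO and 15 uM tetraoctylammonium bromide.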

A short description of assay [11]: MultiTox-Fluor Cytotoxicity Assay - LYMP1-003 - Live Cells (AID 962).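 Further: 0% = DMSO only and full loss = 92 µM tetraoctylammonium bromide; cytotoxic hits lower the live-cell protease signal.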 The note with it: LYMP1-003 lymphoblastoid cells, MultiTox-Fluor live-cell protease fluorescence; series mostly up to 92.2 µM. A digest of the protocol:
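LYMP1-003 human lymphoblastoid cells (2500/well) in complete medium were preincubated 5 hr at 37 C, then exposed to compounds for 16 hr at 37 C. Live-cell protease cleavage of GF-AFC read by fluorescence (Ex/Em 405/510); AC50 from Hill fits.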

A short description of assay [12]: Cell Viability - LYMP1-003 - Assay at 24 hr (AID 963).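 Further: plate controls were DMSO only for no effect and tetraoctylammonium bromide positive control for full effect.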 The note with it: LYMP1-003 lymphoblastoid cell viability; series mostly up to 92.2 µM. A digest of the protocol:
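Human lymphoblastoid LYMP1-003 cells (2500/well) were rested 5 hr at 37 C, then exposed to compounds in complete medium for 24 hr at 37 C. Cellular ATP was quantified by CellTiter-Glo luminescence, and AC50 values came from Hill fits of concentration-response data.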

Assay [13] in a line: Cell Viability - LYMP2-004 (AID 966). Further: nearly all actives have a fitted effect of over 65% in size. Further: potency means the concentration at half of the fitted maximal effect.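 On activity change, negative = cytotoxicity: plate controls were DMSO only for no effect and tetraoctylammonium bromide control for full effect.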 To be noted: LYMP2-004 lymphoblastoid cell viability, qHTS; series mostly up to 92.2 µM. In short, it runs like this: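 Human lymphoblastoid cells (2500/well) in complete medium were treated with compounds for 24 hr at 37 C, then intracellular ATP was measured by CellTiter-Glo luminescence. AC50 values came from Hill-equation fits of concentration-response data.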

Assay [14] can be described thus: Cell Viability - LYMP2-009 (AID 968). Further: nearly all actives have a fitted effect of over 55% in size. Further: potency means the concentration at half of the fitted maximal effect. The note with it: LYMP2-009 lymphoblastoid cell viability; series mostly up to 92.2 µM.
Assay [15] in a line: Cell Viability - LYMP2-019 (AID 973). Further: nearly all actives have a fitted effect of over 55% in size. Further: potency means the concentration at half of the fitted maximal effect.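 On activity change, negative = cytotoxicity: 0% = DMSO alone and full effect = 92 µM tetraoctylammonium bromide.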 The note with it: LYMP2-019 lymphoblastoid cell line viability; series mostly up to 92.2 µM. In short, it runs like this: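 Human lymphoblastoid cells were seeded at 2500 cells/well, preincubated 5 hr at 37 C, then exposed to compounds for 24 hr at 37 C in complete medium. Intracellular ATP was measured by CellTiter-Glo luminescence; AC50 from Hill fits.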

Assay [16] can be described thus: Cell Viability - LYMP2-021 (AID 974).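 Further: compound exposure lasts 24 hours at 37 °C; nearly all actives have a fitted effect of over 55% in size.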 Further: potency means the concentration at half of the fitted maximal effect. On activity change, negative = cytotoxicity: on the % scale 0 is the no-effect control and ±100 the full control effect. The note with it: LYMP2-021 lymphoblastoid cells viability; series mostly up to 92.2 µM. A digest of the protocol:
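Human lymphoblastoid cells (2500/well) were preincubated 5 hr at 37 C, then exposed to compounds for 24 hr at 37 C in complete medium. Intracellular ATP was read by CellTiter-Glo luminescence; AC50 came from Hill-equation fits of concentration-response data.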

Assay [17] can be described thus: Cell Viability - LYMP2-023 (AID 975). Further: nearly all actives have a fitted effect of over 55% in size. Further: potency means the concentration at half of the fitted maximal effect.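 On activity change, negative = cytotoxicity: cellular ATP measured by luciferase luminescence as viability proxy; plate controls were DMSO only for no effect and 92 µM tetraoctylammonium bromide control for full effect.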 To be noted: LYMP2-023 lymphoblastoid cell viability; series mostly up to 92.2 µM. A digest of the protocol:
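Human lymphoblastoid cells (2500/well) were preincubated 5 hr at 37 C, then exposed to compounds for 24 hr at 37 C in complete medium. Cellular ATP was read by CellTiter-Glo luminescence, and AC50 came from Hill-equation fits.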

A short description of assay [18]: Cell Viability - LYMP1-002 - Assay at 24 hr (AID 993). Further: on the % scale 0 is the no-effect control and ±100 the full control effect. To be noted: LYMP1-002 lymphoblastoid cells viability; series mostly up to 92.2 µM. In short, it runs like this:
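Human lymphoblastoid LYMP1-002 cells, 2500/well in complete medium, were treated with compounds for 24 h at 37 C; intracellular ATP was read by CellTiter-Glo luminescence. AC50 values came from Hill-equation fits of qHTS concentration-response data.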

A short description of assay [19]: qHTS assay for small molecule agonists of the antioxidant response element (ARE) signaling pathway measured by Nrf2-dependant transcriptional activity (AID 720636; active means well fitted curve in the direction sought with a large enough effect in the repeat runs; an effect the other way counts as inactive or inconclusive; further: % of control where 0% means no effect). The note with it: ARE-luc HepG2, Nrf2 luciferase reporter, 16 h; series mostly up to 92.4 µM. In short, it runs like this: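 Cells: ARE-luc HepG2 with Nrf2-responsive luciferase. Medium contained 1% dialyzed FBS. Compound exposure lasted 16 hr at 37 C and 5% CO2, followed by ONE-Glo luciferase detection.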

Assay [20] is described as follows: qHTS assay for cell viability of the p53RE-bla HCT-116 cell line (AID 743292). The note with it: p53RE-bla HCT-116 viability, ATP luminescence, 16 h; series mostly up to 95 µM. In short, it runs like this: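 HCT-116 p53RE-bla cells seeded 4,000/well; 5 h at 37 C; compound (DMSO) added; 16 h at 37 C; CellTiter-Glo added, 30 min RT; luminescence read.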

For `O=C(OCC(COC(=O)c1ccccc1)(COC(=O)c1ccccc1)COC(=O)c1ccccc1)c1ccccc1`, the Potency in assay [1] and in assay [2] was greater than 92 µM in each case. Moreover, the Potency entry in assay [3], in [4], in assay [5], in assay [6], in assay [10] and in assay [11] was “inactive” in each case. The Potency entry in assay [12], in [13], in assay [14], in assay [15], in [16] and in [17] was “inactive” in each case. Also, the Potency result in assay [18], in assay [19] and in assay [20] was “inactive” each time. Also, the molecule was called inactive in assay [7] and in [9]. The caspase-3 activation in assay [8] is -0.121%.
For the molecule `Cc1ccc(S(=O)(=O)Oc2ccc(N=Nc3ccc(-c4ccc(N=Nc5c(O)ccc6cc(S(=O)(=O)O)cc(S(=O)(=O)O)c56)c(C)c4)cc3C)cc2)cc1`, the Potency in assay [5] is 31.6 µM (active). Further, the Potency result in assay [6] and in [19] was “inactive” throughout. Moreover, the result in assay [7] and in [9] was inactive. The caspase-3 activation in assay [8] was -0.915%.
On to `Cc1cc(Nc2ccc(O)cc2)ccc1N`, for which the Potency in assay [1] was 52.8 µM (active); in assay [4] it was 6.31 µM (active); in assay [13] it was 39.8 µM (active); in assay [14], 50.1 µM (active); in [15] it was 39.8 µM (active); in [16], 50.1 µM (active). Moreover, the Potency in assay [17] was 50.1 µM (active). Moreover, the activity change, negative = cytotoxicity in assay [3] is -119% (active). For the same molecule, the Potency result in assay [5], in assay [6], in assay [10], in assay [11], in [12] and in assay [18] was “inactive” in each case. Also, the Potency entry in [19] and in [20] was “inactive” in each case. Also, the molecule was classed as inactive in [7] and in assay [9]. The caspase-3 activation in [8] is 12.7%.
Consider `CN(C)c1ccc(C2(c3ccc(N(C)C)cc3)OC(=O)c3cc(N(C)C)ccc32)cc1`, for which the Potency in assay [1] and in [2] was greater than 92 µM each time. Also, the Potency result in [3], in [4], in [5], in assay [6], in assay [10] and in assay [11] was “inactive” each time. Also, the Potency entry in assay [12], in assay [13], in [14], in assay [15], in assay [16] and in assay [17] was “inactive” each time. Further, the Potency entry in [18], in assay [19] and in [20] was “inactive” throughout. Besides, the result in assay [7] and in assay [9] was inactive. The caspase-3 activation in [8] was -0.0609%.
